Experimental data as given in PubChem BioAssay AID588405 (Sanford-Burnham Center for Chemical Genomics, 2011).
Hit rate of the full screen: of about 360,000 compounds, about 6,200 (1.7%) were called active. This excerpt belongs to a sample that is enriched for actives. A number with no mark means an inactive call.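 How the source made its calls: active means inhibition of at least 50% at 20 µM; inactive means the rest.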

Assay: Peg3 promoter-driven luciferase inhibitors, primary screen, cell-based, HeLa, luciferase luminescence (AID 588405)
Settings: HeLa PEG-Prom luciferase reporter, overnight, at 20 µM, active compounds read high
`CCC(C)C(CO)NC(=O)/C=C/[C@H]1O[C@@H](n2cnc3c(NC(=O)c4ccccc4)ncnc32)[C@H](O)[C@@H]1O` (stereo partly drawn) gave an inhibition of 10.6%. For `COc1cc(Cn2c3ccc(NC(=O)CC(C)c4ccccc4)cc3c(=O)n2C)ccc1F` (stereo not drawn), the inhibition was 12.9%. For `OC(CNCC1CCCO1)Cn1c2ccc(Br)cc2c2cc(Br)ccc21` (stereo not drawn), the inhibition was 104% (active). In the case of `CCOc1ccc(CCN2C(=S)N([C@@H](CC(C)C)CN3CCC[C@@H]3CN3C(=S)NC[C@@H]3Cc3ccc(O)cc3)C[C@@H]2Cc2ccc(O)cc2)cc1`, the inhibition is reported as 14.3%. `CCOc1ncccc1C(=O)NNC(=O)c1cccc(S(=O)(=O)Nc2ccccc2OC)c1` gave an inhibition of 6.59%. In the case of `CCOC(=O)/C=C/C(=O)OCC(=O)NC(c1ccccc1)c1ccccc1`, the inhibition is reported as 66.3% (active). `COc1ccc(C(C#N)=C2C=CC(=NO)c3ccccc32)cc1` showed an inhibition of -114%. In the case of `c1ccc2cc3c(NCCN4CCOCC4)ccnc3cc2c1`, the inhibition is reported as 69.5% (active). For `O=C(Nc1cccc(C(F)(F)F)c1)c1ccc(N2CCNCC2)c([N+](=O)[O-])c1`, the inhibition was 22.1%. For `CCCNC(=O)C1(C)CCCN(C(=O)c2oc3ccccc3c2C)C1` (stereo not drawn), the inhibition was -3.03%. Molecule `CN(C(=O)CCN1C(=O)/C(=C/c2ccccc2F)SC1=S)C1CCS(=O)(=O)C1` (stereo not drawn) has an inhibition of 6.96%. For `COc1ccc(C(=O)Nc2ccccc2C(=O)N/N=C/c2ccc(O)c(OC)c2)cc1`, the inhibition was 83.7% (active). For `Cc1ccc(S(=O)(=O)NCC(=O)NNC(=O)c2ccc(Br)cc2)cc1C`, the inhibition was 4.68%. `O=C(NCCN1CCOCC1)/C(=C/c1ccc(F)cc1)NC(=O)c1ccccc1` gave an inhibition of -17.8%. For `CCOC(=O)C1=C(C)OC(N)=C(C#N)C1c1cncc(-c2ccc(F)cc2)c1` (stereo not drawn), the inhibition was 101% (active). With `COC(=O)Cn1nc(-c2ccccc2)c2cc(Cl)ccc21` the inhibition was 13.3%. Molecule `CCOC(=O)c1sc(C)c2c1NC(C)(c1cccc3ccccc13)NC2=O` (stereo not drawn) has an inhibition of 34.8%. `COc1ccc(N2C(=O)NC(NS(=O)(=O)c3ccc(Cl)cc3)(C(F)(F)F)C2=O)cc1` (stereo not drawn) showed an inhibition of 10.8%. `Cc1cccc(NC(=O)CN2CCN(C(=O)C3CCN(C(=O)/C=C/c4ccccc4)CC3)CC2)c1C` showed an inhibition of -10.7%. In the case of `CCCCC(=O)N(C)c1c(CC)nc2c(OCc3ccc(Cl)cc3Cl)cccn12`, the inhibition is reported as 39%. With `COC(=O)Cc1[nH]n(-c2nc3ccccc3s2)c(=O)c1C(C)=Nc1ccc(OC)cc1` the inhibition was 89.1% (active). Molecule `Cc1cc(NC(=O)CSc2nc(C(C)C)nc3sc4c(c23)CCC(C)C4)no1` (stereo not drawn) has an inhibition of -3.65%. For `COc1ccc(C(=O)n2nc(-c3ccc(Cl)cc3)nc2N)cc1OC`, the inhibition was 10.6%. `CC1(C(=O)NS(=O)(=O)c2cccc(OC(F)F)c2)CCN1C(=O)C1CC1` (stereo not drawn) gave an inhibition of -2.21%. For `Cc1ccc(NN=C2C(=O)OC(C)(C)OC2=O)c(C)c1`, the inhibition was -290%. `COc1ccc(C(c2nnnn2C2CCCC2)N2CCN(C/C=C/c3ccccc3)CC2)cc1` (stereo not drawn) gave an inhibition of -2%. Molecule `CN(C)C(=S)Nc1ccc(Br)cc1Cl` has an inhibition of 4.24%. For `Cc1coc(C)c1C(=O)CC1(O)C(=O)N(C)c2ccc(Cl)cc21` (stereo not drawn), the inhibition was 7.27%. `Cc1ccc(CN2CCC(N3CCC(C(=O)NCC4CCCO4)CC3)CC2)o1` (stereo not drawn) showed an inhibition of -0.4%. Work on `COCCNc1nc(Nc2ccccc2Cl)c2sc(-c3ccccc3)cc2n1` yielded an inhibition of 5.82%. `CCNC(=O)C1(C)CCCN(C(=O)c2ccc3ccccc3n2)C1` (stereo not drawn) showed an inhibition of -7.45%. Molecule `CCOC(=O)N1CCN(C(=O)Cn2cnc3ccccc3c2=O)CC1` has an inhibition of -3.74%. In the case of `CCN(CC)CCOc1ccc2c(c1)C(=NNC(=O)c1ccccn1)c1cc(OCCN(CC)CC)ccc1-2`, the inhibition is reported as 109% (active). `Cc1ccc(C(=O)N2CCN(S(=O)(=O)N3CCOCC3)CC2)cc1` showed an inhibition of 5.77%. Molecule `Cn1c(CCC(=O)Nc2ccccc2F)nnc1SCC(=O)Nc1ccccc1Cl` has an inhibition of 3.9%. Molecule `Cc1coc2c1c(C)cc1oc(=O)c(CC(=O)NCC(=O)N[C@H](C(=O)O)C(C)C)c(C)c12` has an inhibition of -3.37%. With `CCCS(=O)(=O)NC(=O)C1(C)CCCN(C(=O)c2ccnc(Cl)c2)C1` (stereo not drawn) the inhibition was -1.18%. Molecule `Cc1ccccc1S(=O)(=O)NC(=O)C1(C)CCN1C(=O)C1(c2ccc(Cl)cc2)CC1` (stereo not drawn) has an inhibition of 15.9%. `CCOC(=O)c1c(C)oc2cc(Sc3ccccc3)c(O)c(O)c12` gave an inhibition of -89%. In the case of `Cc1cc(Cl)nc(NC(=O)Nc2cccc(Cl)c2)n1`, the inhibition is reported as -174%. Work on `COc1ccc(C2=Nc3ccccc3NC(=O)C2N(C(=O)c2cc3ccccc3[nH]2)c2ccccc2)cc1` (stereo not drawn) yielded an inhibition of -169%. Work on `COc1ccc(NC(=O)c2cn(-c3ccccc3)nc2SC)cc1` yielded an inhibition of -78.1%. For `Cc1cc(Cl)ccc1-c1nc(NCCN(C)C)nc2ccsc12`, the inhibition was 5.65%. In the case of `CC1=C(C(=O)N2CCOCC2)CC(CC(=O)NCCCN(C)C)C(=O)N1Cc1ccc(C(C)(C)C)cc1` (stereo not drawn), the inhibition is reported as -10.2%. In the case of `Cc1ccc(Cc2cnc(NC(=O)/C(C#N)=C/c3ccc(-c4cccc([N+](=O)[O-])c4)o3)s2)cc1`, the inhibition is reported as 71.1% (active). Molecule `CNC(=O)NC(=O)C(OC(=O)c1cccc(S(=O)(=O)N2CCCCC2)c1)c1ccccc1` (stereo not drawn) has an inhibition of 8.72%. `S=C(c1ccc(-c2ccccc2)o1)N1CCCCC1` showed an inhibition of -230%. For `COc1ccc(C2CC(c3ccccc3)=NN2C(=O)c2ccc(Cl)c([N+](=O)[O-])c2)cc1` (stereo not drawn), the inhibition was 72.4% (active). In the case of `CCOc1ccc2nc(N(CCCN(C)C)C(=O)c3ccc(C(=O)c4ccccc4)cc3)sc2c1`, the inhibition is reported as 105% (active). With `COc1cc(NS(=O)(=O)c2ccc3ccccc3c2)c2ncccc2c1` the inhibition was 54.5% (active). With `O=C(Cc1ccc(-n2c(=O)[nH]c3ccccc3c2=O)cc1)N1CCN(c2cccc(Cl)c2)CC1` the inhibition was 9.68%. Molecule `COc1ccccc1N(C)S(=O)(=O)c1ccc(Cl)c(C(=O)N2CCC(C(N)=O)CC2)c1` has an inhibition of -7.62%. With `CCc1ccc(-n2c(SCc3cc(=O)n4cc(Br)ccc4n3)nc3[nH]ncc3c2=O)cc1` the inhibition was 54.1% (active). Molecule `COc1ccc(-c2cc(C(=O)N(C)CC(=O)Nc3ccccc3Cl)c3ccccc3n2)cc1OC` has an inhibition of 43.6%. For `Cc1ccc(C)c(N2CCN(C(=O)CCCCCn3c(=S)[nH]c4ccc(N5CCOCC5)cc4c3=O)CC2)c1`, the inhibition was 92.5% (active). For `COc1ccc(-c2ccc(OC(=O)NC3CCS(=O)(=O)C3)cc2)cc1` (stereo not drawn), the inhibition was -160%. `CCOc1ccc(-n2c(SCC(=O)NC3CCS(=O)(=O)C3)nnc2-c2cccnc2)cc1` (stereo not drawn) gave an inhibition of -3.16%. `O=C(CNC(c1ccccc1)c1ccccc1)Nc1ccc(F)cc1` showed an inhibition of 6.17%. For `CN1OC[C@@H]2CN(S(=O)(=O)c3cccc4ccccc34)[C@H](c3ccc(N4CCCCC4)cc3)C[C@@H]21`, the inhibition was -9.16%. `CNC(=O)c1[nH]cnc1C(=O)N[C@@H](CC(C)C)C(=O)OCc1ccccc1` showed an inhibition of 4.89%. `CCc1nc2ccc(C(=O)N3CCN(S(=O)(=O)CC)CC3)cn2c1N(C=O)CCC(C)C` gave an inhibition of -6.03%. With `NC(N)=Nc1nc(-c2ccccc2)c2cc(Cl)ccc2n1` the inhibition was 108% (active). `CC(C)C1C(=O)N(Cc2cn(CCC3OCCO3)nn2)CCS(=O)(=O)N1Cc1ccc(-c2ccccc2C(F)(F)F)cc1` (stereo not drawn) gave an inhibition of 12.5%. `Cc1cnc(C(=O)OCC(=O)Nc2ccc(Cl)cc2Cl)cn1` gave an inhibition of -12%. For `COCCNC(=O)c1ccc(Cn2c(SCC(=O)NCC3CCCO3)nc3ccc(Br)cc3c2=O)cc1` (stereo not drawn), the inhibition was -11.8%. With `Cc1cc2nc(-c3ccc(Cl)cc3)c(Cc3cccc(F)c3)n2c(C)c1Br` the inhibition was -7.74%. With `CCOC(=O)c1c(C)[nH]c2c1-c1ccccc1C(=O)C2=O` the inhibition was 108% (active). Molecule `CCn1c(SCC(=O)Nc2ccc(C)cc2)nc2nc3c(cc2c1=O)CCCC3` has an inhibition of 10.5%. For `Nc1cccc(-c2cncc(N3CCN(Cc4ccccn4)CC3)n2)c1`, the inhibition was -8.35%. Work on `CC(C)(C(=O)N1CCC1(C)C(=O)NS(=O)(=O)c1ccc(Br)cc1)c1ccccc1` (stereo not drawn) yielded an inhibition of 3.42%. Work on `Cc1noc(C)c1C(=O)N1CCC1(C)C(=O)NS(=O)(=O)c1ccc(C#N)cc1` (stereo not drawn) yielded an inhibition of -15.2%. With `c1ccc(-n2cccc2)c(N2CCCCC2)c1` the inhibition was 2.67%. `Cc1noc(C)c1C(=O)NCC1COc2ccccc2O1` (stereo not drawn) showed an inhibition of 15.8%. In the case of `O=C(Nc1ccc2ccccc2c1[N+](=O)[O-])c1ccccc1`, the inhibition is reported as -223%. In the case of `O=C(N=C1SC2CS(=O)(=O)CC2N1c1cc(Cl)ccc1Cl)C1CC1` (stereo not drawn), the inhibition is reported as 3.34%. In the case of `CC(CN1CCCCC1)OC(=O)c1ccccc1Cl` (stereo not drawn), the inhibition is reported as -5.2%. `Cc1cccnc1C(NC(=O)C1CCN(Cc2ccc(Cl)c(Cl)c2)CC1)c1ccc(Cl)cc1` (stereo not drawn) showed an inhibition of 2.43%. For `CCCCC(=O)N(C)c1c(CC)nc2c(OCc3ccc(S(C)(=O)=O)cc3)cccn12`, the inhibition was -0.29%. With `CCCCN1CC(N2CCN(Cc3cccc(C)c3)CC2)CS1(=O)=O` (stereo not drawn) the inhibition was -1.8%. Molecule `O=C(CC[C@H]1O[C@@H](n2ccc(=O)[nH]c2=O)[C@H](O)[C@@H]1O)N[C@H](Cc1ccccc1)C(=O)NCc1ccco1` has an inhibition of 8.94%. For `O=C(OC12CC3CC(CC(C3)C1)C2)c1ccc(NCc2cc(O)ccc2O)cc1`, the inhibition was 82.7% (active). Molecule `Cc1cc(Br)ccc1NC(=O)CCCOc1cc(=O)n(C)c2ccccc12` has an inhibition of -16.6%. For `COC(=O)c1cc(NC(=O)Cc2ccccc2[N+](=O)[O-])ccc1Cl`, the inhibition was -2.09%. `CCC(C)(C)NC(=O)C(c1cccn1C)N(Cc1ccc(C)cc1)C(=O)Cn1nnc2ccccc21` (stereo not drawn) gave an inhibition of 5.59%. `COc1ccc(CCNC(=O)c2ccc(CS(=O)(=O)c3ccc(Br)cc3)o2)cc1OC` showed an inhibition of 32.6%. In the case of `Cc1ccsc1C(=O)OCC(=O)c1cc(C)n(CC2CCCO2)c1C` (stereo not drawn), the inhibition is reported as 55.9% (active). With `COc1cccc(NC(=O)CN(C)C(C)C(=O)Nc2ccc(C#N)cc2)c1` (stereo not drawn) the inhibition was 20%. Work on `O=S(=O)(c1ccccc1)N1CCc2ccccc21` yielded an inhibition of 5.92%.
